# Results taken from PubChem BioAssay (Tox21).
# “And” between values parts separate entries of the source, which are not always exact repeats. Identical values can stand only once. Records with an inconclusive call do not appear. Where a call stands in place of a potency, no number is given. Some compounds were tested as several samples or in several runs, with calls that do not always agree. The source made the active and inactive calls. Unless noted, calls come from the whole dose curve; as a rule, active = well fitted curve in the direction sought with a large enough effect in the repeat runs; inconclusive = weak or mixed curves; inactive = no such curve, though single readings can be large; an effect the other way counts as inactive or inconclusive.
# Columns and labels:
# [1] = qHTS assay to identify small molecule antagonists of the sonic hedgehog signaling (Shh) pathway (AID 1259369; calls by dose curve; note: nearly all actives have a fitted effect of over 45% in size; note: potency is the fitted concentration of half-maximal effect)
# Outline: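 NIH/3T3-derived 3T3Gli1-Luc cells with stably integrated Gli1-Luc reporter were preincubated 4hr at 37 C, then given compounds in DMSO plus Shh conditioned medium and incubated 24hr. Firefly luciferase luminescence read after 30min reagent at room temperature.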
# [2] = qHTS assay to identify small molecule agonists of the estrogen receptor beta (ER-beta) signaling pathway - cell viability counter screen (AID 1259380); note: nearly all actives have a fitted effect of over 30% in size; note: potency is the fitted concentration of half-maximal effect
# Outline: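 ER-beta-UAS-bla HEK293T cells in medium with 2% charcoal-stripped FBS were preincubated 6 hr at 37C, dosed with compound in DMSO for 16 hr, then after the bla read, CellTiter-Glo was added for 30 min at room temperature; luminescence recorded.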
# [3] = qHTS assay to identify small molecule antagonists of the estrogen receptor beta (ER-beta) signaling pathway - cell viability counter screen (AID 1259382); note: nearly all actives have a fitted effect of over 55% in size; note: potency is the fitted concentration of half-maximal effect
# Outline: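 ER-beta-UAS-bla HEK293T cells (2,000/well, 2% charcoal-stripped FBS) were pre-incubated 6 hr at 37C, then given compound plus 1nM final 17-beta-estradiol for 16 hr. Viability was read in the same wells by CellTiter-Glo luminescence after 30 min at room temperature.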
# [4] = molecular target: Estrogen receptor (Homo sapiens) (UniProt P03372); experiment: qHTS assay to identify small molecule agonists of the estrogen receptor alpha (ER-alpha) signaling pathway in the presence of an antagonist (AID 1259383; calls by dose curve; note: top concentration of the series differs between compounds; nearly all actives have a fitted effect of over 15% in size)
# Chain of Estrogen receptor (Homo sapiens) (P03372 whole entry, looked up): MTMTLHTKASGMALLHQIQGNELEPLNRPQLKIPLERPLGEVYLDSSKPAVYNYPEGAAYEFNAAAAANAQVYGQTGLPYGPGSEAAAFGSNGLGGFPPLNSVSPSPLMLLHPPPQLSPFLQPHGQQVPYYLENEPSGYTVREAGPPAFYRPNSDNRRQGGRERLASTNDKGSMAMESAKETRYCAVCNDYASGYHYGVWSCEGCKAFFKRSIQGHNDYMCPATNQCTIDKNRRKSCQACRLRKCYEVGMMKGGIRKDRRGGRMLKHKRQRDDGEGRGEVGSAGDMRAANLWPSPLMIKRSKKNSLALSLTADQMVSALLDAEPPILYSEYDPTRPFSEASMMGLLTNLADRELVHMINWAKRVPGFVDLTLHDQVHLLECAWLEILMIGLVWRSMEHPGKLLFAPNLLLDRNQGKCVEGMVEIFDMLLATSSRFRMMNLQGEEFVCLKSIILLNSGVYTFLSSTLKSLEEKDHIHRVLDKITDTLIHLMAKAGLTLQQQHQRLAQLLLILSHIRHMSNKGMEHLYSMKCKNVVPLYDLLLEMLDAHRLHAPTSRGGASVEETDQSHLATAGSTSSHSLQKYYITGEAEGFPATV
# Outline: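 VM7Luc4E2 cells (endogenous full-length ER-alpha, 4×ERE-luciferase) were precultured 5 days in phenol red-free medium with 10% charcoal-stripped FBS, given 10.0nM ICI-182,780 (final), then treated with compounds at 15 concentrations for 22hr at 37C; luminescence read with ONE-Glo.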
# [5] = qHTS assay to identify small molecule agonists or antagonists of the thyroid stimulating hormone receptor (TSHR) signaling pathway - wild type cell line counter screen (AID 1259384; calls by dose curve)
# Outline: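 Wild-type Hek293 cells, 800/well, 18 h at 37C, then compound with Ro20-1724 for 30 min RT. cAMP by HTRF (cAMP-d2/anti-cAMP cryptate), 1 h RT, fluorescence read. 15 concentrations, triplicates.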
# [6] = molecular target: Thyrotropin receptor (Homo sapiens) (UniProt P16473); experiment: qHTS assay to identify small molecule antagonists of the thyroid stimulating hormone receptor (TSHR) signaling pathway (AID 1259385; calls by dose curve; note: nearly all actives have a fitted effect of over 20% in size)
# Chain of Thyrotropin receptor (Homo sapiens) (P16473 whole entry, looked up): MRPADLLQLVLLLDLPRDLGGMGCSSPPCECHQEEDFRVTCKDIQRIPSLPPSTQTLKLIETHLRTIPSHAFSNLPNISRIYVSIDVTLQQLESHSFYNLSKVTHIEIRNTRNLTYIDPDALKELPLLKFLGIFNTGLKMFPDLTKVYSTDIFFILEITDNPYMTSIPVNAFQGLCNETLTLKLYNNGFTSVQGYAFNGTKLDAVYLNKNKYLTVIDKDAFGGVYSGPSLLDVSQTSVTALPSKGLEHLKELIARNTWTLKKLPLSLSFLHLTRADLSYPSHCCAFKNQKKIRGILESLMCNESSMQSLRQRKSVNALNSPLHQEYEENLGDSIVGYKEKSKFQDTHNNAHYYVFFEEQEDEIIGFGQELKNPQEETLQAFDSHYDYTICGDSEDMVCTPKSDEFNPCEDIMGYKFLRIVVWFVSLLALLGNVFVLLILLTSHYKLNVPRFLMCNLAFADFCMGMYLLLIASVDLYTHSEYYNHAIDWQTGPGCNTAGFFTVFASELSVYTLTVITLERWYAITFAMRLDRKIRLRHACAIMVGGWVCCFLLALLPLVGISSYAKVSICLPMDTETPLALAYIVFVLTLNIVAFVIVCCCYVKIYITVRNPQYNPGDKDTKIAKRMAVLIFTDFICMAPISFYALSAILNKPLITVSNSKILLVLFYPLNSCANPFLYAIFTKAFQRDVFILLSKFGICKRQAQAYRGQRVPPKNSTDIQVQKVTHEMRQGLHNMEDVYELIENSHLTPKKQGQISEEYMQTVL
# Outline: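 TSHR-HEK293 cells (800/well) plated 18 h, then compounds with Ro20-1724 and TSH at 1.5 ng/mL final, 30 min at room temperature. cAMP quantified by HTRF (cAMP-d2/anti-cAMP-cryptate, 1 h); 15 concentrations in triplicate.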
# [7] = qHTS assay to identify small molecule antagonists of the progesterone receptor (PR) signaling pathway - cell viability counter screen (AID 1346798); note: nearly all actives have a fitted effect of over 50% in size; note: potency is the fitted concentration of half-maximal effect
# Outline: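 Same-well multiplex: after 16 hr at 37C with compound and R5020 stimulation, HEK293T cells carrying a UAS-bla reporter received LiveBLAzer substrate (2 hr RT), then CellTiter-Glo (30 min RT) for luminescent viability.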
# [8] = qHTS assay to identify small molecule agonists of the progesterone receptor (PR) signaling pathway - cell viability counter screen (AID 1346799; calls by dose curve; note: nearly all actives have a fitted effect of over 45% in size; note: potency is the fitted concentration of half-maximal effect)
# Outline: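 Counter screen for cytotoxicity: compound-treated PR-UAS-bla HEK293T cells (16 hr, 37C, 5% CO2) were assayed with CellTiter-Glo, luminescence measured after 30 min at room temperature.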
# [9] = qHTS assay to identify small molecule antagonists of the TGF-beta/Smad signaling pathway - cell viability counter screen (AID 1346824); note: nearly all actives have a fitted effect of over 50% in size; note: potency is the fitted concentration of half-maximal effect
# Outline: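 SBE-bla HEK 293T cells, incubated overnight, then compound plus 0.25 ng/mL TGF-beta1 (stock added) for 5 hr at 37 C. Viability was read in the same wells by CellTiter-Glo luminescence after 30 min at room temperature.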
# [10] = qHTS assay to identify small molecule agonists of the TGF-beta/Smad signaling pathway - cell viability counter screen (AID 1346829); note: nearly all actives have a fitted effect of over 45% in size; note: potency is the fitted concentration of half-maximal effect
# Outline: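 SBE-bla HEK 293T cells plated overnight, compound exposure 5 hr at 37 C. Viability read in the same wells by CellTiter-Glo luminescence after 30 min at room temperature, following the beta-lactamase read.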
# [11] = molecular target: Thyrotropin-releasing hormone receptor (Homo sapiens) (UniProt P34981); experiment: qHTS assay to identify small molecule antagonists of the thyrotropin-releasing hormone receptor (TRHR) signaling pathway (AID 1346877; active = well fitted inhibition curve with a large enough effect in the repeat runs, not every such curve was filed as active; note: potency is the fitted concentration of half-maximal effect)
# Chain of Thyrotropin-releasing hormone receptor (Homo sapiens) (P34981 whole entry, looked up): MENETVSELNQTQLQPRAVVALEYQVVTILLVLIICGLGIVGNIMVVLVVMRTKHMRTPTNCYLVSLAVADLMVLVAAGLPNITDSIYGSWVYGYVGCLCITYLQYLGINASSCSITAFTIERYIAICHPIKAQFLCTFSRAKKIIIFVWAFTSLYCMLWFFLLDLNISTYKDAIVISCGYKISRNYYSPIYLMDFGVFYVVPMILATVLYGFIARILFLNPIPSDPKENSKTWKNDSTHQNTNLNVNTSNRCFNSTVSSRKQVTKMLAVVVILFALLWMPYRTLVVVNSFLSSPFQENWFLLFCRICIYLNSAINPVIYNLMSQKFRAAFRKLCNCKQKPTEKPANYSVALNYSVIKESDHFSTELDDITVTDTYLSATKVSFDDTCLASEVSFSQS
# Outline: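 TRHR-expressing HEK293 cells were seeded, cultured 18 h at 37 °C, then loaded with calcium dye for 2 h. Compounds were pre-incubated 5 min at room temperature before 1 nM TRH (final) was added, and kinetic fluorescence was recorded for 3 min.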
# [12] = molecular target: Thyrotropin-releasing hormone receptor (Homo sapiens) (UniProt P34981); experiment: qHTS assay to identify small molecule agonists of the thyrotropin-releasing hormone receptor (TRHR) signaling pathway (AID 1346891; calls by dose curve; note: potency is the fitted concentration of half-maximal effect; for activation: series mostly up to about 58 µM)
# Outline: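 Agonist-mode calcium mobilisation screen: TRHR-transfected HEK293 cells cultured overnight (18 h), dye-loaded for 2 h at 37 °C, exposed to compounds, and monitored by fluorescence for 3 min.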
# [13] = qHTS assay to identify small molecule agonists of the androgen receptor (AR) signaling pathway in the presence of an antagonist - cell viability counter screen (AID 1259379); note: nearly all actives have a fitted effect of over 25% in size; note: potency is the fitted concentration of half-maximal effect
# Outline: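 MDA-kb2 human breast carcinoma cells (stable MMTV-luciferase, AR/GR responsive) were seeded 3,000 cells/well, pre-incubated 5 hr at 37C without CO2, then given 3.0uM nilutamide and compounds at 15 concentrations for 16 hr. Viability was read by CellTiter-Fluor fluorescence.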
# [14] = qHTS assay to identify small molecule agonists of the TGF-beta/Smad signaling pathway (AID 1346859; active = well fitted activation curve with a large enough effect in the signal ratio in the repeat runs, not every such curve was filed as active; the % refers to the signal ratio; note: series mostly up to about 77 µM)
# Outline: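 Smad-responsive beta-lactamase reporter cells (HEK 293T) received compounds from DMSO stocks after overnight attachment, were incubated 5 hr, then treated 2 hr with FRET substrate before dual-emission fluorescence measurement (405 nm excitation).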
# [15] = qHTS assay to identify small molecule agonists of the estrogen receptor alpha (ER-alpha) signaling pathway in the presence of an antagonist - cell viability counter screen (AID 1259386);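 note: cells exposed to compounds for 22 h at 37 °C before the viability read; nearly all actives have a fitted effect of over 30% in size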; note: potency is the fitted concentration of half-maximal effect
# Outline: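 VM7Luc4E2 cells (endogenous full-length ER-alpha, 4×ERE-luciferase) were held 5 days in phenol red-free medium with 10% charcoal-stripped FBS, plated, then given 10.0nM ICI-182,780 and compounds at 15 concentrations for 22hr at 37C; viability read by CellTiter-Fluor fluorescence.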
# [16] = molecular target: Progesterone receptor (Homo sapiens) (UniProt P06401); experiment: qHTS assay to identify small molecule agonists of the progesterone receptor (PR) signaling pathway (AID 1346784; calls by dose curve; note: nearly all actives have a fitted effect of over 30% in size)
# Chain of Progesterone receptor (Homo sapiens) (P06401 whole entry, looked up): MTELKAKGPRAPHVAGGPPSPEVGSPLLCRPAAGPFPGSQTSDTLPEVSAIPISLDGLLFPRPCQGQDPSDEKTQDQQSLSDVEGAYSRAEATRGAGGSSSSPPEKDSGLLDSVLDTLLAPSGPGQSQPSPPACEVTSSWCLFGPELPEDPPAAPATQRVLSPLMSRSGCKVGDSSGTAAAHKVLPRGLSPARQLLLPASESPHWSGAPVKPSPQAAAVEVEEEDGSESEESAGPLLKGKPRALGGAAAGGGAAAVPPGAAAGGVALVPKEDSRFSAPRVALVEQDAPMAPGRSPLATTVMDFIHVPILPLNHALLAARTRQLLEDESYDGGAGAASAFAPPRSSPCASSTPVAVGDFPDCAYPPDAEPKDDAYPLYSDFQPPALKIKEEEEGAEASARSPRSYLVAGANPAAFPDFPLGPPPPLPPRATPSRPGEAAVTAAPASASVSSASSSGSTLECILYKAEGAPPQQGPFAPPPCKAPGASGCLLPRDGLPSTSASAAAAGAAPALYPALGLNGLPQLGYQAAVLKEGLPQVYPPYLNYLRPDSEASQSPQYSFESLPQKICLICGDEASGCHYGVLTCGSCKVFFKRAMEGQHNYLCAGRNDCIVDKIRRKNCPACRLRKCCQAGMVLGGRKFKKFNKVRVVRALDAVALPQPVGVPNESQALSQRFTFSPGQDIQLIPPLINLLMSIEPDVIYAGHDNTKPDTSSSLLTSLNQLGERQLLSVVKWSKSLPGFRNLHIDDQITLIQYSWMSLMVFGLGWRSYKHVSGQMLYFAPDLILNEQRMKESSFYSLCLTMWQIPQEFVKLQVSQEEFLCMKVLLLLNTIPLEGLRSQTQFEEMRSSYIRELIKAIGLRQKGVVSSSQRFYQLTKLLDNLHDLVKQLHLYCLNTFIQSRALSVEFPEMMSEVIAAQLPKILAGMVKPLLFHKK
# Outline: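 Agonist mode, quantitative HTS format in a HEK 293T line expressing a UAS-controlled beta-lactamase reporter; 16 hr compound exposure at 37C in 2% charcoal-stripped FBS, then LiveBLAzer B/G FRET fluorescence.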
# [17] = molecular target: Estrogen receptor beta (Homo sapiens) (UniProt Q92731); experiment: qHTS assay to identify small molecule agonists of the estrogen receptor beta (ER-beta) signaling pathway (AID 1259377; active = well fitted activation curve with a large enough effect in the signal ratio in the repeat runs, not every such curve was filed as active; the % refers to the signal ratio)
# Chain of Estrogen receptor beta (Homo sapiens) (Q92731 whole entry, looked up): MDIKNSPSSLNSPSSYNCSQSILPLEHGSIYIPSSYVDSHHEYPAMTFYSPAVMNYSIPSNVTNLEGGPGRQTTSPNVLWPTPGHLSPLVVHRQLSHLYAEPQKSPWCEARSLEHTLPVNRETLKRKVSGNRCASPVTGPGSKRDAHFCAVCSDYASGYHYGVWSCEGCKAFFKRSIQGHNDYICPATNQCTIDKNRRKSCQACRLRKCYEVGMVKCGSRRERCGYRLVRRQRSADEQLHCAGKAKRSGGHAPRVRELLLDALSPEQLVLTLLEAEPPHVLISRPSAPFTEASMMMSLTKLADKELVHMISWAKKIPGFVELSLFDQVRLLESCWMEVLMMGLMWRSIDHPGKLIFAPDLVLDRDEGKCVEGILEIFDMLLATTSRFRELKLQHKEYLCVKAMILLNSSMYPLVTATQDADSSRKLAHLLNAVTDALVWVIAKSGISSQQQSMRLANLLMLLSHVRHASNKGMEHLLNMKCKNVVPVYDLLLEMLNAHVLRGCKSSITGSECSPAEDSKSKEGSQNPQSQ
# Outline: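 A UAS-controlled beta-lactamase reporter in ER-beta-UAS-bla HEK293T cells reports receptor activation. Compounds act for 16 hr at 37C in 2% charcoal-stripped serum, and a FRET substrate is read by fluorescence after 2 hours.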
# [18] = molecular target: Estrogen receptor beta (Homo sapiens) (UniProt Q92731); experiment: qHTS assay to identify small molecule antagonists of the estrogen receptor beta (ER-beta) signaling pathway (AID 1259378; active = well fitted inhibition curve with a large enough effect in the signal ratio in the repeat runs, not every such curve was filed as active; the % refers to the signal ratio; note: potency is the fitted concentration of half-maximal effect)
# Outline: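 ER-beta-UAS-bla HEK293T cells in 2% charcoal-stripped FBS medium treated with compound plus 1nM final 17-beta-estradiol for 16 hr at 37C. Beta-lactamase reporter read by FRET substrate fluorescence after 2 hours at room temperature.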
# [19] = molecular target: Progesterone receptor (Homo sapiens) (UniProt P06401); experiment: qHTS assay to identify small molecule antagonists of the progesterone receptor (PR) signaling pathway (AID 1346795; active = well fitted inhibition curve with a large enough effect in the signal ratio in the repeat runs, not every such curve was filed as active; the % refers to the signal ratio; note: potency is the fitted concentration of half-maximal effect)
# Outline: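 HEK293T PR-UAS-bla reporter cells in charcoal-stripped serum (2%) received compound after a 6 hr settling period, followed by R5020 agonist at 1 nM final; 16 hr incubation preceded the FRET substrate step and fluorescence measurement.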
Compound,Potency [1],Potency [2],Potency [3],Potency [4],Potency [5],Potency [6],Potency [7],Potency [8],Potency [9],Potency [10],Potency [11],Potency [12],Potency [13],outcome [14],Potency [15],Potency [16],outcome [17],Potency [18],Potency [19]
O=C1OC2(c3ccc(O)cc3Oc3cc(O)ccc32)c2ccccc21,inactive,inactive,inactive,inactive,inactive,inactive,inactive,inactive,inactive,inactive,536 nM (active) and 3.7 µM (active),155 nM (active) and 1.69 µM (active),,,,,,,
Cc1cc(Cc2cc(C)cc(C(C)(C)C)c2O)c(O)c(C(C)(C)C)c1,,13.8 µM (active) and 21.7 µM (active),17.3 µM (active) and 21.7 µM (active),inactive,inactive,,43.5 µM (active) and 48.6 µM (active),27.4 µM (active),49.2 µM (active) and 54.9 µM (active),,inactive,inactive,61.4 µM (active) and 68.6 µM (active),inactive,,,,,
Nc1cc(S(=O)(=O)O)cc2cc(S(=O)(=O)O)cc(O)c12,inactive,inactive and 4.33 µM (active),inactive,,,,inactive,,inactive,,inactive,inactive,inactive and 27.3 µM (active),inactive,48.3 µM (active) and 30.6 µM (active),inactive,,,
Oc1c(Cl)cc(Cl)cc1Sc1cc(Cl)cc(Cl)c1O,,54.6 µM (active) and 61.1 µM (active),30.7 µM (active) and 54.5 µM (active),inactive,inactive,,,,inactive,inactive,,39.6 µM (active) and inactive,,inactive,,,inactive,27.8 µM (active) and 7.7 µM (active),
CC(COc1ccccc1)N(CCCl)Cc1ccccc1 (centres undefined),43.3 µM (active) and inactive,54.5 µM (active),inactive,,inactive,,inactive,inactive,inactive,,,,55 µM (active) and 61.1 µM (active),inactive,inactive,inactive,,,30.6 µM (active) and 26.6 µM (active)
CC(C)C(=O)c1c(C(C)C)nn2ccccc12,,inactive,inactive,,,,inactive,inactive,inactive,,inactive,inactive,inactive,inactive,inactive,inactive,,,
CCCCCC(=O)O[C@]1(C(C)=O)CC[C@H]2[C@@H]3CCC4=CC(=O)CC[C@]4(C)[C@H]3CC[C@@]21C,,inactive,inactive,inactive,inactive,,43 µM (active) and 33.5 µM (active),,inactive,,inactive,inactive,60.7 µM (active) and 29.8 µM (active),,inactive,,inactive,6.68 µM (active),21.1 µM (active)
CC(C)(C)NC(=O)[C@@H]1CN(Cc2cccnc2)CCN1C[C@@H](O)C[C@@H](Cc1ccccc1)C(=O)N[C@H]1c2ccccc2C[C@H]1O,inactive,inactive,inactive,,,,inactive,inactive,inactive,inactive,,,inactive,inactive,inactive,inactive,,,inactive
c1cc(C(c2ccc(OCC3CO3)cc2)C(c2ccc(OCC3CO3)cc2)c2ccc(OCC3CO3)cc2)ccc1OCC1CO1 (centres undefined),inactive,,inactive,inactive,inactive,,inactive,inactive,inactive,,inactive,inactive,inactive,,inactive,inactive,,,inactive
CN(C)c1ccc(C(=C2C=CC(=[N+](C)C)C=C2)c2ccccc2)cc1,172 nM (active) and 376 nM (active) and 237 nM (active),5.31 µM (active) [middle of 4 runs],7.5 µM (active) [middle of 4 runs],,inactive,,8.63 µM (active) and 6.68 µM (active) and 7.5 µM (active),9.69 µM (active) and 7.5 µM (active) and 8.41 µM (active),8.49 µM (active) [middle of 4 runs],8.49 µM (active) [middle of 4 runs],26.9 µM (active) and inactive,inactive,3.86 µM (active) and 3.35 µM (active) and 2.66 µM (active),inactive,,inactive,,,
CCC(C)(C)C(=O)O[C@H]1C[C@@H](C)C=C2C=C[C@H](C)[C@H](CC[C@@H]3C[C@@H](O)CC(=O)O3)[C@H]21,,27.3 µM (active) and 13.3 µM (active),11.9 µM (active),inactive,inactive,,inactive,,inactive,,inactive,inactive,inactive,inactive,inactive,inactive,inactive,,
NC12CC3CC(CC(C3)C1)C2,,inactive,inactive,,,,inactive,inactive,inactive,inactive,,,inactive,inactive,inactive,inactive,,,inactive
CCCN[C@H]1CCc2nc(N)sc2C1,inactive,inactive,inactive,,inactive,inactive,inactive,inactive,inactive,,,,inactive,inactive,inactive,inactive,,,
C=CC(=O)OCCCCCCCC,,inactive,inactive,inactive,inactive,inactive,inactive,inactive,inactive,inactive,,,inactive,,inactive,inactive,inactive,inactive,inactive
